# According to PubChem BioAssay (NCATS):
# Values joined by “and” are separate entries in the source; they are usually repeats but may differ in a detail not shown here. Equal entries are not always repeated. Inconclusive results are not listed. Entries that show only a call come without a potency. Active and inactive are the calls of the source. Unless noted, calls follow the shape of the dose curve; as a rule, active = well fitted curve in the direction sought with a large enough effect; inconclusive = small, poorly fitted or top-dose-only effect, or another doubt; inactive = no such curve, though single readings can be large; an effect the other way counts as inactive or inconclusive.
# How the values were obtained:
# [1] = qHTS to identify inhibitors of the type 1 interferon - major histocompatibility complex class I in skeletal muscle: primary screen against the NCATS Mechanism Interrogation Plate v5.0 (MIPE) Libary (AID 1347411); also: nearly all actives have a fitted effect of over 65% in size; also: potency is read from the fitted curve at half-maximal effect
# Outline: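 HLA-B HiBit myoblasts, dexamethasone-free medium + 4 ng/ml IFN-b, 24 h compound, 11-pt 1:3 from 46 uM final. Readout: Nano-Glo HiBiT lytic luminescence after 10 min lysis, RT.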
# [2] = Primary qHTS for small molecule stabilizers of the endoplasmic reticulum resident proteome: Secreted ER Calcium Modulated Protein (SERCaMP) assay (AID 1508630)
# Outline: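 The SH-SY5Y reporter protocol was run at 3 concentrations up to 38.3 uM (primary) or 11 concentrations (follow-up): 16 h compound, 100 nM thapsigargin for 4 h, then extracellular luciferase luminescence.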
# [3] = Primary qHTS for inhibitors of nuclear receptor binding SET domain protein 2 (NSD2) in an isogenic RCH-ACV NSD2 p.E1099K mutant (9B) (AID 1645876); also: nearly all actives have a fitted effect of over 70% in size; also: potency is read from the fitted curve at half-maximal effect
# [4] = Primary qHTS for inhibitors of nuclear receptor binding SET domain protein 2 (NSD2) in an RCH-ACV wild type WT cells (2C) (AID 1645877); also: nearly all actives have a fitted effect of over 70% in size; also: potency is read from the fitted curve at half-maximal effect
# [5] = molecular target: Calcium and integrin-binding protein 1 (Homo sapiens) (UniProt Q99828); assay: Confirmatory qHTS for Identification of Calcium Integrin Binding Protein 1 (CIB1) Competitor (AID 1508617); also: nearly all actives have a fitted effect of over 65% in size
# Outline: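 Confirmatory qHTS measures displacement of a FITC-alphaIIb peptide (100 nM) from CIB1-GST (1 uM) by fluorescence polarization. Calcium-containing HEPES buffer, pH 7.4; two 15 min room-temperature incubations.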
# [6] = molecular target: Calcium and integrin-binding protein 1 (Homo sapiens) (UniProt Q99828); assay: Primary qHTS for Identification of Calcium Integrin Binding Protein 1 (CIB1) Competitor (AID 1508620);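 also: GST tagged CIB1 binding a fluorescein labelled alphaIIb integrin peptide tracer; top concentration of the series differs between compounds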
# Outline: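 Fluorescence polarization competition: GST-tagged CIB1 (1 uM final) preincubated with compound 15 min at room temperature, then FITC-labelled alphaIIb peptide (100 nM final) added. After 15 min at room temperature, polarization read at Ex 480/Em 540.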
# [7] = molecular target: Cytochrome P450 2D6 (Homo sapiens) (UniProt P10635); assay: Cytochrome P450 family 2 subfamily D member 6 (CYP2D6) small molecule antagonists: luciferase biochemical (cell-free) qHTS assay (AID 1645840; active = well fitted curve in the direction sought with a large enough effect in the repeat runs; an effect the other way counts as inactive or inconclusive; also: potency is read from the fitted curve at half-maximal effect; nearly all actives have a fitted effect of over 55% in size)
# Outline: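 P450-Glo CYP2D6 system: proluciferin substrate converted by enzyme to luciferin, read by luminescence proportional to activity. Enzyme-substrate mix with compound 10 min at room temperature, then NADPH regeneration 1 h before detection reagent.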
# [8] = molecular target: Cytochrome P450 2C9 (Homo sapiens) (UniProt P11712); assay: Cytochrome P450 family 2 subfamily C member 9 (CYP2C9) small molecule antagonists: luciferase biochemical (cell-free) qHTS assay (AID 1645842; active = well fitted curve in the direction sought with a large enough effect in the repeat runs; an effect the other way counts as inactive or inconclusive; also: potency is read from the fitted curve at half-maximal effect; nearly all actives have a fitted effect of over 55% in size)
# Outline: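 P450-Glo CYP2C9 system: proluciferin substrate with enzyme in mix containing 0.4% BSA, 10 min at room temperature, then NADPH regeneration solution added and incubated 1 h at 37C. Detection reagent stopped reaction; luminescence read after 20 min as RLU.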
# [9] = Validation qHTS assay for inhibitors of Activation Induced Cytidine Deaminase (AID): UDG Counterscreen signal (AID 1347427)
# Outline: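 Fluorescence at 560 nm excitation, 665 nm emission reports UDG signal after 250 mM NaOH (2x) addition and 30 min. Enzymes (AID 1 uM, UDG 2 U/mL, at 4/3x) preincubated 10 min with compound, then 4 h with 4x 250 nM DJC20/DJC23 substrate at room temperature.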
# [10] = molecular target: Single-stranded DNA cytosine deaminase (Homo sapiens) (UniProt Q9GZX7); assay: Validation qHTS assay for inhibitors of Activation Induced Cytidine Deaminase (AID): AID signal (AID 1347429)
# Outline: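 AID+UDG coupled FRET deamination; cpds up to 114 uM final; DJC20/DJC23 substrate, 4 hr RT; NaOH stop, 30 min RT; read Ex 540/Em 590.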
# [11] = Primary qHTS for inhibitors of La Crosse Virus (LACV) - induced cell death in SH-SY5Y cells (AID 1508616);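 also: top concentration of the series differs between compounds; higher means more rescue of cells from virus-induced death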
# Outline: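 Cytopathicity rescue screen: compounds pinned onto SH-SY5Y cells, which are then infected with LACV (MOI 0.01) and held 6 days at 37C. Percent activity is scaled between infected DMSO control and uninfected DMSO control.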
# [12] = Counterscreen qHTS for small molecule stabilizers of the endoplasmic reticulum resident proteome: GLuc-NoTag assay (AID 1508627);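 also: SH-SY5Y cells given compound then 100 nM thapsigargin to empty ER calcium; series mostly up to about 76 µM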
# Outline: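 Counterscreen line: SH-SY5Y-GLuc-NoTag. Seed, 5 h; compound, 19 h; thapsigargin 100 nM, 4 h; 37C/5% CO2. Readout: secreted GLuc luminescence, coelenterazine 0.07x final, no lysis.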
# Sequence of Calcium and integrin-binding protein 1 (Homo sapiens) (Q99828 whole entry, looked up): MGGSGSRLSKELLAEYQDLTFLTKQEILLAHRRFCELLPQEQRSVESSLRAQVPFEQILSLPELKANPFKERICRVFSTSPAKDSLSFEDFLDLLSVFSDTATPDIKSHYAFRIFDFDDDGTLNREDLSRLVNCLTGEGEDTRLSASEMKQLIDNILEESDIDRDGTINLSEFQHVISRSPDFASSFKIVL
# Sequence of Single-stranded DNA cytosine deaminase (Homo sapiens) (Q9GZX7 whole entry, looked up): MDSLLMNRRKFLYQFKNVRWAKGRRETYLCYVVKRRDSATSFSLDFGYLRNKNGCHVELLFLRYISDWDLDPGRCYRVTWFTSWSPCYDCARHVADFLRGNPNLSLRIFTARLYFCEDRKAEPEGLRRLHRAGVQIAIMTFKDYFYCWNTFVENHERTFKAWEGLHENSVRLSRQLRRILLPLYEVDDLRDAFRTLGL
# Sequence of Cytochrome P450 2D6 (Homo sapiens) (P10635 whole entry, looked up): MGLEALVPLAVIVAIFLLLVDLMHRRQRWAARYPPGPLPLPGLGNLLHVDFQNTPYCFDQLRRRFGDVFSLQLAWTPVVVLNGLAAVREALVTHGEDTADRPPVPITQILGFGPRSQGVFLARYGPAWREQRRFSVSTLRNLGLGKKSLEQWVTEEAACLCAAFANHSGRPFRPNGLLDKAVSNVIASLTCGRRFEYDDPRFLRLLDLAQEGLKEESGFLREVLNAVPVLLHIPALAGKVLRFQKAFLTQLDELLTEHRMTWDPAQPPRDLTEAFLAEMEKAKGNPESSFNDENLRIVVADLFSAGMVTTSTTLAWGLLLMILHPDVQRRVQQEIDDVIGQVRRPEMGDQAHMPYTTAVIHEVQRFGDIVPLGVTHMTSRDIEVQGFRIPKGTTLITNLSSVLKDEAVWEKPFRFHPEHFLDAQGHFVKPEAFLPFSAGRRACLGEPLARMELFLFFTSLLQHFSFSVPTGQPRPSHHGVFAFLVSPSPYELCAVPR
# Sequence of Cytochrome P450 2C9 (Homo sapiens) (P11712 whole entry, looked up): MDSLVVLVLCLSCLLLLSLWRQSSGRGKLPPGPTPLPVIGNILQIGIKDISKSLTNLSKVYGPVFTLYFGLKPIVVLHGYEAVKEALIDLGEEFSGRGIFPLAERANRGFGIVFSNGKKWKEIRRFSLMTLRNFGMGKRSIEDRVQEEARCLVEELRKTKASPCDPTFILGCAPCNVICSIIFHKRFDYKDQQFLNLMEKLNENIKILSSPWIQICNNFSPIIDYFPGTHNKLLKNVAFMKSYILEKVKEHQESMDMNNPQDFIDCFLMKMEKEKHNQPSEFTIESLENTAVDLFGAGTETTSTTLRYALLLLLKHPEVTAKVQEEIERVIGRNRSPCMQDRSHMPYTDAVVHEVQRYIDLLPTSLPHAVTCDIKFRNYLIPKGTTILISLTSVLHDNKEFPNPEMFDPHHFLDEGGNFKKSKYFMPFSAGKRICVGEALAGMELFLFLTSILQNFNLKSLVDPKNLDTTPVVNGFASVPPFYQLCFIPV
smiles,measurement,setting,value
COc1cccc2c1C(=O)c1c(O)c3c(c(O)c1C2=O)C[C@@](O)(C(=O)CO)C[C@@H]3O[C@H]1C[C@H](N)[C@H](OC2CCCCO2)[C@H](C)O1 (stereo partly specified),Potency,[1],2.62 µM (active) and 2.34 µM (active)
same,outcome,[2],inactive
same,Potency,[3],93.4 nM (active) and 2.63 µM (active)
same,Potency,[4],52.5 nM (active) and 2.95 µM (active)
NC(=O)c1ncn([C@@H]2O[C@H](CO)[C@@H](O)[C@@H]2O)c1O,Potency,[5],inactive
same,Potency,[6],inactive
same,outcome,[2],inactive
Cn1cnc(=N)c2[nH]cnc21,Potency,[1],inactive
same,outcome,[2],inactive
same,Potency,[3],inactive
same,Potency,[4],inactive
CC(=O)ON=C1C(c2c(O)[nH]c3cc(Br)ccc23)=Nc2ccccc21,Potency,[6],inactive
Nc1ncn([C@@H]2O[C@H](CO)[C@@H](O)[C@@H]2O)c(=O)n1,Potency,[6],inactive
C[C@@H]1C(=O)O[C@H]2CC34[C@H]5C[C@@H](C(C)(C)C)C36[C@H](OC(=O)[C@@H]6O)O[C@@]4(C(=O)O5)[C@]21O (stereo partly specified),Potency,[1],inactive
same,outcome,[2],inactive
same,Potency,[3],inactive
same,Potency,[4],inactive
CC(C=CC(=O)NO)=C[C@@H](C)C(=O)c1ccc(N(C)C)cc1,Potency,[6],inactive
CCCNS(=O)(=O)Nc1ncnc(OCCOc2ncc(Br)cn2)c1-c1ccc(Br)cc1,Potency,[1],inactive
same,outcome,[2],inactive
same,Potency,[3],18.6 µM (active)
same,Potency,[4],16.6 µM (active)
CN(N=O)C(=O)N[C@H]1C(O)OC(CO)[C@@H](O)[C@H]1O (stereo partly specified),Potency,[6],inactive
O=C1c2c(O)cccc2[C@@H]([C@@H]2O[C@H](CO)[C@@H](O)[C@H](O)[C@H]2O)c2cc(CO)cc(O)c21,Potency,[6],inactive
COc1cccc2c1C(=O)c1c(O)c3c(c(O)c1C2=O)C[C@@](O)(C(=O)CO)C[C@@H]3O[C@H]1C[C@H](N)[C@@H](O)[C@H](C)O1,Potency,[1],829 nM (active)
same,Potency,[3],0.0661 µM (active)
same,Potency,[4],0.0468 µM (active)
CC[C@H]1OC(=O)[C@H](C)[C@@H](O[C@H]2C[C@@](C)(OC)[C@@H](O)[C@H](C)O2)[C@H](C)[C@@H](O[C@@H]2O[C@@H](C)C[C@H](N(C)C)[C@@H]2O)[C@](C)(O)C[C@@H](C)C(=O)[C@H](C)[C@@H](O)[C@]1(C)O,Potency,[6],inactive
CC1(C)[C@H](O[C@H]2O[C@H](C(=O)O)[C@@H](O)[C@H](O)[C@H]2O[C@@H]2O[C@H](C(=O)O)[C@@H](O)[C@H](O)[C@H]2O)CC[C@@]2(C)[C@H]1CC[C@]1(C)[C@H]2C(=O)C=C2[C@H]3C[C@@](C)(C(=O)O)CC[C@]3(C)CC[C@]21C,Potency,[6],inactive
CCc1cc(C(C)=NOCc2ccc(C3CCCCC3)c(C(F)(F)F)c2)ccc1CN1CC(C(=O)O)C1,Potency,[6],inactive
COc1ccnc2[nH]cc(C(=O)C(=O)N3CCN(C(=O)c4ccccc4)C[C@@H]3C)c12,Potency,[6],inactive
C[C@@H](NCc1cc2ccccc2[nH]1)c1cccc2ccccc12,Potency,[5],inactive
same,outcome,[2],inactive
same,Potency,[7],0.0952 µM (active)
same,Potency,[8],10.7 µM (active)
same,Potency,[3],16.6 µM (active)
same,Potency,[4],14.8 µM (active)
O=c1[nH]c(=O)n([C@H]2C[C@@H](O)[C@@H](CO)O2)cc1C=CBr,outcome,[9],inactive
same,outcome,[10],inactive
same,outcome,[11],inactive
same,Potency,[6],inactive
same,outcome,[2],inactive
O=C(O)C=Cc1ccc(Cn2ccnc2)cc1,Potency,[6],inactive
N#CC(=Cc1ccc(O)c(O)c1)C(=O)NCc1ccccc1,Potency,[6],inactive
Cc1cnn(C)c1C(=O)Nc1cc(Nc2ccc3c(C=Cc4ccccn4)n[nH]c3c2)ccc1F,Potency,[6],inactive
CCOC(=O)[C@H](CCc1ccccc1)N[C@@H](C)C(=O)N1[C@@H](C(=O)O)C[C@H]2CCC[C@@H]21,Potency,[6],inactive
C[C@H]1COc2c(N3CCN(C)CC3)c(F)cc3c(=O)c(C(=O)O)cn1c23,Potency,[1],inactive
same,outcome,[2],inactive
same,Potency,[4],inactive
COc1ccc2cc([S+]([O-])Cc3ncc(C)c(OC)c3C)nc2c1,outcome,[9],inactive
same,outcome,[10],inactive
same,outcome,[11],inactive
same,Potency,[6],inactive
C[N+]1(C)[C@@H]2C[C@@H](OC(=O)C(O)(c3cccs3)c3cccs3)C[C@H]1[C@@H]1O[C@@H]12,Potency,[6],inactive
C=CC1=C(C(=O)O)N2C(=O)[C@@H](NC(=O)C(=NO)c3csc(N)n3)[C@H]2SC1,Potency,[6],inactive
C#C[C@]1(O)CC[C@@H]2[C@@H]3CCc4cc(O)ccc4[C@H]3CC[C@@]21C,Potency,[6],inactive
C=CC[C@@H]1C=C(C)C[C@H](C)C[C@H](OC)[C@H]2O[C@@](O)(C(=O)C(=O)N3CCCC[C@H]3C(=O)O[C@H](C(C)=C[C@@H]3CC[C@H](O)[C@H](OC)C3)[C@@H](C)[C@@H](O)CC1=O)[C@@H](C)C[C@@H]2OC,outcome,[12],inactive
C=CC(=O)Nc1cc(NC(=O)c2ccc(C)c(NC(=O)c3ccno3)c2)cc(C(F)(F)F)c1,Potency,[6],inactive
same,outcome,[2],inactive
OCc1ccccc1O[C@@H]1O[C@H](CO)[C@H](O)[C@H](O)[C@H]1O,Potency,[6],inactive
same,outcome,[2],inactive
